Sampled rows, rich in hits. Any-hit rate of the full collection: about 3.2%.
VDR inhibitor: blocks the human vitamin D receptor. VDR-SRC2-3 peptide fluorescence polarization, 2 h. P11473. AID 504847. actives 0.93% (n = 400,000). Potency, µM, inactives show max response, negative = inhibition, most hits filed as inhibitors; note: potency is the fitted concentration of half-maximal effect
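After 23 nl compound addition and a short centrifugation, plates sat for 2 hours at ambient temperature; polarization of fluorescence then indicated loss of VDR binding to peptide SRC2-3.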
PLK1 PBD inh: PLK1 (human) polo-box domain binding inhibition; Plk1 PBD binding of FITC phosphopeptide, fluorescence polarization; Potency, µM, inactives show max response, negative = inhibition, actives largely listed as inhibitors; actives 2.8% (n = 360,000); note: potency is the fitted concentration of half-maximal effect; series mostly up to about 57 µM; nearly all actives have a fitted effect of over 65% in size
Target sequence (P53350 whole entry, looked up, the tested form may be a part): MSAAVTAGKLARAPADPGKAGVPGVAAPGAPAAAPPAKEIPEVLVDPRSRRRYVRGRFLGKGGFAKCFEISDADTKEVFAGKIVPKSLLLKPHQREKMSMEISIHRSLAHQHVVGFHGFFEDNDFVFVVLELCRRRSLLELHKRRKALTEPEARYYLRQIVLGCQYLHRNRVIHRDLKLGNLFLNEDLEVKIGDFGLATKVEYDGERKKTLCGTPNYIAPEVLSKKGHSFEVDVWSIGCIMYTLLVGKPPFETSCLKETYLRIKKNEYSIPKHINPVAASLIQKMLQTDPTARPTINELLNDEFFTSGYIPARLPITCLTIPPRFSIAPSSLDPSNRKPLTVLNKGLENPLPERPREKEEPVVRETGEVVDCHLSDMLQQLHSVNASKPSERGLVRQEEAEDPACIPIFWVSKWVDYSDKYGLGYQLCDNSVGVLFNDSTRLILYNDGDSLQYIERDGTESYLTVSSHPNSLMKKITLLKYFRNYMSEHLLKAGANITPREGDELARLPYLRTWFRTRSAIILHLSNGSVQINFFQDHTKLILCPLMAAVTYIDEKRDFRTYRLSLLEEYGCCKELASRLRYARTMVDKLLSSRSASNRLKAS
USP1-UAF1 inh: inhibitors of human USP1/UAF1 deubiquitinase; O94782; recombinant USP1/UAF1, Ub-Rhodamine cleavage fluorescence; Potency, µM (titrated, usually from 57.1 µM), for the others: at the highest dose activity change, negative = inhibition, most hits filed as inhibitors; actives 0.23% (n = 390,000); AID 743255; note: potency is the fitted concentration of half-maximal effect; nearly all actives have a fitted effect of over 60% in size
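1 nM enzyme complex + cpd, 15 min RT; start with Ub-Rho 150nM final; kinetic fluorescence ex 480/em 540, 6 reads q60 s. Buffer 50mM HEPES pH 7.8, 0.5mM EDTA, 0.1 mg/ml BSA, 1mM TCEP, 0.01% Tween-20.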
USP2a block: inhibitors of human ubiquitin-specific protease USP2a; actives 0.01% (n = 330,000); USP2 core, Ub-CHOP2 coupled fluorogenic reporter, 485/531; Potency, µM (highest dose often 38.3 µM), inactives show top-dose activity change, negative = inhibition, hits mostly inhibitors; O75604; AID 463254;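 note: potency is the fitted concentration of half-maximal effect; plate controls were DMSO wells for no effect and full inhibition by NEM control for full effect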
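USP2 core (10nM final) preincubated 30min RT with compound in 20mM Tris-HCl pH 8.0, 2mM CaCl2, 2mM beta-mercaptoethanol, 0.05% CHAPS; 25nM Ub-CHOP2 plus 25nM reporter substrate added, fluorescence (Ex485/Em531) read after 60min.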
GALK inh: galactokinase (human) inhibition. actives 0.007% (n = 270,000). Potency, µM (series often up to 57.5 µM), for inactives: at the top dose activity change, negative = inhibition, most hits filed as inhibitors. Purified GALK, Kinase-Glo residual ATP luminescence; note: potency is the fitted concentration of half-maximal effect
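Compounds were pin-transferred into ATP buffer (35 uM final), then GALK plus galactose (5 nM, 100 uM final) was added. After 1 h at room temperature, Kinase-Glo Plus was added and luminescence read after 10 min.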
Coupling enz: counter-screen for Giardia aldolase inhibitors: coupling enzyme system. coupling enzyme system counterscreen, AmpLite Red fluorescence. activity change, negative = inhibition, % at 58.2 µM, hits read low. actives 0.67% (n = 290,000). AID 2472; in the data active = activity change below about -30%
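First, compound is pin-transferred into glyceraldehyde-3-phosphate coupling-enzyme reagent at 57.5 uM final and held 10 min at RT. Next, substrate, coupling system and AmpLite Red are added. After 20 min RT, fluorescence (525/598 nm) is read.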
* marks the source's active call; other numbers are inactive results; u = inconclusive; x = no result shown; ! = not active in a repeat. Unless noted, calls come from the whole dose curve; as a rule, active = well fitted curve in the direction sought with a large enough effect; inconclusive = small, poorly fitted or top-dose-only effect, or another doubt; inactive = no such curve, though single readings can be large; an effect the other way counts as inactive or inconclusive. Unless noted, % is set by controls: 0 for no effect and ±100 for the full control effect.

SMILES	VDR inhibitor	PLK1 PBD inh	USP1-UAF1 inh	USP2a block	GALK inh	Coupling enz
O=C(Nc1ccc(N2CCCCCC2)cc1)c1ccc[nH]1	6%	-4%	-11%	-2%	x	x
Brc1c(OCCOCCn2cncn2)ccc2ccccc12	-6%	17µM*	-19%	-1%	-3%	0
O=C(NCCCn1ccnc1)/C(=C/c1ccccc1)NC(=O)c1ccccc1	-2%	24µM*	-4%	0%	7%	-1
Cc1ccc(S(=O)(=O)N2[C@@H](c3ccc(Br)cc3)C(C(=O)O)=CC[C@H]2c2ccc(C(C)C)cc2)cc1	u	30µM*	-9%	-28%	x	x
CSc1ccc(NC(=O)C2(C)CCN2C(=O)c2cc(C)n(C)n2)cc1 (stereo unspecified)	x	-5%	x	x	x	x
Cc1cc(-c2nnc(SCC(=O)Nc3ccc(Cl)cn3)n2N)n[nH]1	-3%	-4%	-6%	-2%	7%	x
CCN(CC)c1ccc(/C=N/NC(=O)c2c(-c3ccccc3)noc2C)cc1	-2%	-11%	-19%	-1%	7%	0
COc1ccc(-c2csc(/C(C#N)=C\c3ccc(O)c([N+](=O)[O-])c3)n2)cc1OC	2%	27µM*	-8%	-7%	2%	6
Cc1cc(C)n2c(SCC(=O)Nc3ccc(F)cc3)nnc2n1	u	21µM*	-21%	6%	-4%	1
CCOC(=O)N1CCN(C(=O)c2cccn3c(=O)c4sccc4nc23)CC1	-6%	0%	-13%	-1%	2%	0
S=c1[nH]nc(COc2ccccc2)n1/N=C/C(Cl)=C/c1ccccc1	u	24µM*	-29%	2%	-12%	-2
CCN(C(=O)CN(C)S(=O)(=O)c1ccc2c(c1)n(C)c(=O)c(=O)n2C)c1cccc(C)c1	2%	x	-9%	x	x	x
COc1ccccc1-c1c(C)nn2c(N3CCN(c4ccccc4OC)CC3)cc(C)nc12	-24%	21µM*	-12%	1%	2%	2
CCN1C(=O)/C(=C2/C=CC=CN2C)SC1=S	-14%	-10%	-11%	-3%	-3%	-1
CNC(=O)CCCCCNS(=O)(=O)c1ccc(C)cc1	-9%	19µM*	-1%	-4%	-2%	2
O=C(NNS(=O)(=O)c1ccccc1Cl)C1COc2ccccc2O1 (stereo unspecified)	-13%	19µM*	-21%	2%	x	x
O=C(OCC(=O)N1CCCC1=O)c1ncc(Cl)c(Cl)c1Cl	-2%	-4%	-19%	0%	x	x
CC(=O)[C@@H]1[C@@H]2C(=O)N(C3CCCCC3)C(=O)[C@@H]2C2c3ccccc3C=CN21 (stereo partly specified)	x	x	x	0%	0%	x
CCCCCCC(C)n1[nH]c(=O)c2c(C)cc(C)nc21 (stereo unspecified)	19%	-3%	-8%	7%	-1%	-10
CCNc1nc2c(c(=O)[nH]c(=O)n2C)n1CC(O)COc1ccc(Cl)cc1Cl (stereo unspecified)	-11%	x	u	x	x	x
CN1C(=O)N(C)C2=NNC=NC2(O)C1=O (stereo unspecified)	-16%	x	x	x	x	-46*
Cc1nc2c(C(=O)NCc3ccccc3Cl)c[nH]n2c(=O)c1Cl	-16%	30µM*	-29%	1%	-1%	2
CC(C)Cc1ccc(C(C)/C=C2/CCC(CN3CCCCC3)C2=O)cc1 (stereo unspecified)	u	13µM*	-12%	x	x	x
Cc1cc(C)cc(C(O)c2ncc(-c3ccc(C(F)(F)F)cc3)[nH]2)c1 (stereo unspecified)	x	-7%	x	x	x	x
Cc1ccccc1S(=O)(=O)Cc1ccc(C(=O)N2CCN(C3CCCCC3)CC2)o1	-6%	-1%	-25%	0%	0%	-1
C=CCN(CC=C)C(=S)NC(=O)/C=C/c1ccccc1	20µM*	15µM*	-14%	2%	2%	13

Assay outcomes deposited in PubChem BioAssay by National Center for Advancing Translational Sciences (NCATS).
